Shown are actives, neighbours in structure and some others; about 3.5% of the full set was active somewhere.
M1 PAM: potentiates human M1 receptor response to acetylcholine | hit rate 0.088% among 360,000 | activation, % at 3 µM | CHO-K1 hM1, Fluo-8 calcium fluorescence, ACh EC20; 0% = ACh EC20, 100% = maximal ACh | AID 588819 | P11229; in the data active means activation above about 19%, passing the limit was not always enough
CHRM1 antagonist: antagonists of human M1 muscarinic receptor. P11229. CHO-K1 hM1, Fluo-8 calcium fluorescence, ACh EC80 antagonist. inhibition, % at 3 µM. hit rate 1.3% among 360,000. AID 588852;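 active means percent inhibition above its own plate's cutoff, namely the mean of that plate's compound wells plus 3 SD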;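 further: peak over basal fluorescence ratio during 140 s after agonist addition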
ATG4B inhibitor: blocks human ATG4B protease cleavage of LC3 substrate. Q9Y4P1. ATG4B cleavage of LC3-PLA2, NBD-HPC fluorescence, 1 h. inhibition, % at 8.33 µM. hit rate 0.51% among 340,000. AID 504462; in the data active means inhibition above about 40%
Target sequence (Q9Y4P1 whole entry, looked up): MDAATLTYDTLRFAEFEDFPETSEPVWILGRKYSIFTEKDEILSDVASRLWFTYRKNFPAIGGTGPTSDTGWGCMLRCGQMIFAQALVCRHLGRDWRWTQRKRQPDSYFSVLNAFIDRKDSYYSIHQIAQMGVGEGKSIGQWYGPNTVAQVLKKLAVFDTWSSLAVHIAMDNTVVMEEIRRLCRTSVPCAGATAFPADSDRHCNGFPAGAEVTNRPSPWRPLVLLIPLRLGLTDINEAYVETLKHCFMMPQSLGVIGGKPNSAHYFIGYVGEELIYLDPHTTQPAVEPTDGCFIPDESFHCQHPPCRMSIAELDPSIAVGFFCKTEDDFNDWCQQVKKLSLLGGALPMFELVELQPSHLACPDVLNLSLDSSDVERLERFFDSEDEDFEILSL
SKN-1 block: blocks SKN-1 activity in C. elegans; C. elegans VP596 Pgst-4::GFP/RFP ratio, acrylamide-induced, 24 h; inhibition, % at 21.8 µM; hit rate 0.49% among 360,000;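 active means interference check ratio from 0.5 to 1.5 plus GFP to RFP signal ratio inhibition reaching or exceeding a fixed threshold, cut at about 30% in these data, passing the limit was not always enough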
CHRM1 agonist: agonists of human M1 muscarinic receptor; P11229; CHO-K1 hM1, Fluo-8 calcium fluorescence, agonist mode; 0% DMSO, 100% acetylcholine EC100; activation, % at 3 µM; hit rate 0.33% among 360,000; AID 588814;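 active means activation above the run's mean compound activation plus 3 SD, cut at about 16% in these data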;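 further: peak over basal fluorescence ratio within a 140 s kinetic read after compound addition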
Myeloid diff MLP: promotes myeloid progenitor differentiation; calls only at 10 µM; hit rate 1% among 360,000; ER-HoxA9 myeloid progenitors, lysozyme-GFP differentiation, flow cytometry;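 active means normalized GFP-positive differentiation at or above the plate's own cutoff, the solvent-only control mean plus 3 SD; inconclusive means no clear call, values can overlap the other calls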;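 further: cells exposed to compound for four days before flow analysis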
ATG4B conf: ATG4B (human) inhibition, single-dose confirmed; AID 504757; hit rate 92% among 320; inhibition, % at 8.33 µM; ATG4B protease fluorescent substrate cleavage assay; shares compounds with ATG4B inhibitor; in the data active means inhibition above about 39%
PLA2 ctr: PLA2 (human) inhibition in ATG4B counter-screen. hit rate 66% among 1,600. shares compounds with ATG4B inhibitor. purified PLA2, NBD-C6-HPC fluorescence, 45 min. AID 588402. inhibition, % at 8.33 µM; in the data active means inhibition above about 50%
Target sequence (P04054 whole entry, looked up): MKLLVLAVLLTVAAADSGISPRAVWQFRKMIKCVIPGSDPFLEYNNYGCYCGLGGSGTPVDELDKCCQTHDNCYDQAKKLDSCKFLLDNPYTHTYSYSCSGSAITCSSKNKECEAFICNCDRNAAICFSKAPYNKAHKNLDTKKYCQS
Of the large screens only hits and unclear results are named; the others gave an inactive call (follow-up assays come after a bar, where shown).

O=C(CSCc1c(Cl)cccc1Cl)Nc1ccccc1-c1ccccc1	ATG4B inhibitor 74 | PLA2 ctr 80
COc1ccc(C(=O)NNC(=S)NC(=O)c2ccco2)cc1	none
CC(=O)NCC(=O)OCC(=O)c1ccc(C)cc1	none
CC1CCCN(C(=O)C(=O)c2cn(CC(=O)N3CCCCCC3)c3ccccc23)C1 (centres undefined)	Myeloid diff MLP inconclusive
CC(C)(C)c1cc(C(=S)N2CCCC2)cc(C(C)(C)C)c1O	none
O=C(c1ccc(Cl)cc1)c1oc2ccccc2c1CS(=O)c1ccccc1 (centres undefined)	ATG4B inhibitor 54 | PLA2 ctr 59
CC(=O)NC12CC3CC(C1)CC(C(=O)N1CCN(S(=O)(=O)c4cccc(C(F)(F)F)c4)CC1)(C3)C2	none
N#CC1=C(S)N(c2ccccc2)C(c2ccc(-c3ccccc3Cl)o2)NC1=O (centres undefined)	ATG4B inhibitor 65.6 | PLA2 ctr 73.6
CCc1ccc(NC(=O)CCCNC(=O)Cn2cnc3sc(C)c(C)c3c2=O)cc1	none
Cn1c(COc2ccc(Br)cc2)nnc1SC1CCc2ccccc2C1=O (centres undefined)	ATG4B inhibitor 50 | PLA2 ctr 62
COc1ccc(-c2cc(C(=O)NNC3=NCCC3)c3c(C)nn(-c4ccccc4)c3n2)cc1	none
O=C(NC1CCc2ccccc21)C1CCN(S(=O)(=O)c2ccc(Cl)cc2)CC1 (centres undefined)	ATG4B inhibitor 46 | PLA2 ctr inactive
Cc1ccc(S(=O)(=O)/N=C2/NC(=O)/C(=C\c3cc(Br)cc(Br)c3O)S2)cc1	ATG4B inhibitor 73 | PLA2 ctr 60
O=C(CCNC(=O)c1ccc(Br)cc1)NCc1ccco1	none
O=C(O)CN1C(=O)/C(=C\c2cc(Br)ccc2OCc2ccccc2F)SC1=S	ATG4B inhibitor 55.8 | PLA2 ctr 51.4
CC1=CC2=NC(=O)/C(=C\c3cc(C)n(-c4cccc(Cl)c4)c3C)C(=N)N2O1	none
O=C(O)c1ccc(C[n+]2c(-c3ccccc3)csc2Nc2ccccc2)cc1	ATG4B inhibitor 42.5 | ATG4B conf 83.5 | PLA2 ctr inactive
CC(C)N(CC#CCC(O)(c1ccccc1)c1ccccc1)CCO	none
CCOC(=O)C1=C(O)/C(=C/c2ccc(OCC(=O)O)c(OC)c2)SC1=Nc1ccc(OCC)cc1	none
O=C(Nc1ccccc1N1CCCC1)c1cccc(-c2cc3ccccc3oc2=O)c1	ATG4B inhibitor 57 | PLA2 ctr 67
Cc1ccc(Oc2cc(NC(=O)CCCn3nc([N+](=O)[O-])c(Cl)c3C)cc([N+](=O)[O-])c2)cc1	ATG4B inhibitor 89 | PLA2 ctr 92
CC1CCc2nc3ccc(S(=O)(=O)N4CCC(C(=O)NCc5ccccc5Cl)CC4)cc3c(C(=O)O)c2C1 (centres undefined)	ATG4B inhibitor 55 | PLA2 ctr 79
CCC(Sc1ccc2nnc(CCNS(=O)(=O)c3ccc(OC)cc3)n2n1)C(=O)OC (centres undefined)	none
Cc1ccc(-c2nnc(Nc3ccc(CC(N)=O)cc3)c3ccccc23)cc1	ATG4B inhibitor 97.2 | PLA2 ctr 97.5
COc1cccc(-c2cnc3c(NC(C)=O)cc(-c4cc(OC)c(OC)c(OC)c4)cn23)c1	none (no result: ATG4B inhibitor)
Brc1ccc(-c2nnc3n2C2(CCCC2)Cc2ccccc2-3)o1	ATG4B inhibitor 52 | PLA2 ctr 63
CC#CC(=O)N1CCC(CCc2ccccc2)(C(=O)OCC)CC1	ATG4B inhibitor 49 | PLA2 ctr inactive
Cc1cccc(NC(=O)c2cc(NC(=O)C3CCCCC3C(=O)O)ccc2Cl)n1 (centres undefined)	none
CC(CNC(=S)Nc1cc(F)cc(F)c1)CSc1ccc(Cl)cc1 (centres undefined)	ATG4B inhibitor 46.5 | PLA2 ctr 69.5
CN(C)c1ccc(/C=N/NC(=O)c2ccccc2)cc1	none
O=C(CNCCC1=CCCCC1)Nc1ccccc1N1CCCCC1	ATG4B inhibitor 49 | PLA2 ctr 53
CCOC(=O)C1=CCN(S(=O)(=O)c2ccccc2C)C1c1ccc(Cl)c(Cl)c1 (centres undefined)	none (no result: ATG4B inhibitor)
N#CC1=C(N)OC2=C(C(=O)CCC2)C1c1cc2c(cc1Cl)OCO2 (centres undefined)	none
Fc1ccc(NC(=S)Nc2ccc(F)c(Cl)c2)cc1Cl	CHRM1 antagonist 23.6, ATG4B inhibitor 71.7 | PLA2 ctr 76.3
Cc1ccc(S(=O)(=O)N2CCN(C(=O)CCC(=O)NCc3cccc(C(F)(F)F)c3)CC2)cc1	ATG4B inhibitor 71 | PLA2 ctr 78
Cc1ccc(OCC(=O)N/N=C\c2cn(Cc3ccccc3)c3ccccc23)cc1C	ATG4B inhibitor 42.7 | PLA2 ctr inactive
Cc1ccc(CNc2nc(NCc3ccccc3)nc3ccsc23)c(C)c1	none (no result: ATG4B inhibitor)
C/C(=N/Nc1ccc([N+](=O)[O-])cc1)c1c[nH]c2ccccc12	ATG4B inhibitor 46.1, Myeloid diff MLP active | PLA2 ctr inactive
CN(Cc1ccccc1)C(=O)c1ccc(NC(=O)Cc2ccc(NC(=O)C3CCCN(C(=O)CCc4ccccc4)C3)cc2)cc1 (centres undefined)	none
COc1ccccc1N1CCN(C(=O)c2cc(-c3ccccc3)on2)CC1	none
COc1ccc(C2=CC3=C(Br)C(=O)C(C)(OC(=O)c4ccc(Cl)nc4)C(=O)C3=CO2)cc1 (centres undefined)	ATG4B inhibitor 67 (no result: M1 PAM, CHRM1 antagonist, SKN-1 block, CHRM1 agonist, Myeloid diff MLP) | PLA2 ctr 59
COc1ccc(C(=O)NC(=S)Nc2ccc3c4c(cccc24)CC3)cc1OC	none
O=C(CSc1nnc(COc2ccccc2)n1-c1ccccc1)c1cccs1	ATG4B inhibitor 54 | PLA2 ctr 55
CCOc1cc2c3c(c1)C1(Nc4ccccc4S1)C(=O)N3C(C)(C)CC2C (centres undefined)	ATG4B inhibitor 43 | PLA2 ctr inactive
Cc1ccc(NC(=O)NC(=O)COc2c(F)c(F)cc(F)c2F)c(C)c1	none
Cc1[nH]c(=S)sc1Cc1ccc(F)cc1	ATG4B inhibitor 40 | PLA2 ctr inactive
Cc1sc(NC(=O)c2c(F)cccc2F)nc1-c1ccccc1	ATG4B inhibitor 53 | PLA2 ctr 67
Cc1ccc(NC(=S)NCc2ccc(Cl)cc2)c(OC(F)F)c1	CHRM1 antagonist 34, ATG4B inhibitor 47 | PLA2 ctr 55
CC(C)Cn1c(SC(C)C(=O)Nc2ccc3c(c2)OCCO3)nc2ccccc2c1=O (centres undefined)	ATG4B inhibitor 49 | PLA2 ctr 55
Cc1ccc(S(=O)(=O)N2CCC(C(=O)NCc3ccccc3Cl)CC2)cc1	ATG4B inhibitor 46 | ATG4B conf 67 | PLA2 ctr inactive
CCCCN(C(=O)CCn1c(=O)oc2ccccc21)c1ccccc1	none
Cc1ccc(OCC(=O)N2CCN(c3nnc(-c4ccc(C)cc4)c4ccccc34)CC2)cc1	none
Cc1ccc(-c2cc(-c3ccccc3C)[nH]n2)c(O)c1	ATG4B inhibitor 57.2 | PLA2 ctr 74.3
O=C(O)c1cc(N/N=C2/CC(c3ccccc3)Oc3ccccc32)ccc1Cl (centres undefined)	ATG4B inhibitor 49 | ATG4B conf 59 | PLA2 ctr inactive

Source: PubChem (several laboratories)
